Akt phos inh – HTS Assay for Inhibitors of Akt Phophorylation: Primary Screen. Neuro2A IGF-stimulated pAkt S473 HTRF, 20 min; hits give low values. activity change, % for hits at 50 µM. 360,000 compounds, 0.32% hits; in the data active means activity change below about -80%; inconclusive means mostly about -51% to -80%; further: on the % scale 0 is the no-effect control and ±100 the full control effect
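Single-point screen (50 µM final compound) in Neuro2A cells stimulated 20 min with 6 nM IGF at 37 deg C. After lysis, Ser473-phosphorylated Akt read by HTRF (ex 330 nm, em 615/665 nm) as the 665/615 ratio.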
gsp agonist – qHTS for Agonist of gsp, the Etiologic Mutation Responsible for Fibrous Dysplasia/McCune-Albright Syndrome: qHTS | gsp mutant cells, cAMP HTRF, 30 min | 340,000 compounds, 0.13% hits | AID 624287, 2012 | Potency, µM (titrated, usually from 76.9 µM), for the others: top-dose activation (cAMP increase), most hits filed as activators; active means well fitted activation curve with a large enough effect; inconclusive means small, poorly fitted or top-dose-only effect, or another doubt; inactive means no such curve, though single readings can be large or run the other way; cell line not stated here;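 further: phosphodiesterase inhibitor Ro 20-1724 added with compounds to block cAMP breakdown; potency means the concentration at half of the fitted maximal effect; nearly all actives have a fitted effect of over 60% in size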
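Cells stably selected in G418 were plated at 2000/well, grown 16-24 hr, then given compounds in DMSO with the PDE inhibitor […] (300 uM solution added) for 30 min at 37C; cAMP was read by HTRF.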
hERG WT inh – qHTS for Inhibitors of KCHN2 3.1: Wildtype qHTS; U2OS, BacMam KCNH2, thallium flux FluxOr; hits give low values; activity change, % at 1.84 µM; 340,000 compounds, 0.37% hits;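 active means maximum activity change below -70%; inconclusive means maximum activity change between -70% and -50%; inactive means maximum activity change above -50%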; further: on the % scale 0 is the no-effect control and ±100 the full control effect
Target sequence (Q12809 whole entry, looked up): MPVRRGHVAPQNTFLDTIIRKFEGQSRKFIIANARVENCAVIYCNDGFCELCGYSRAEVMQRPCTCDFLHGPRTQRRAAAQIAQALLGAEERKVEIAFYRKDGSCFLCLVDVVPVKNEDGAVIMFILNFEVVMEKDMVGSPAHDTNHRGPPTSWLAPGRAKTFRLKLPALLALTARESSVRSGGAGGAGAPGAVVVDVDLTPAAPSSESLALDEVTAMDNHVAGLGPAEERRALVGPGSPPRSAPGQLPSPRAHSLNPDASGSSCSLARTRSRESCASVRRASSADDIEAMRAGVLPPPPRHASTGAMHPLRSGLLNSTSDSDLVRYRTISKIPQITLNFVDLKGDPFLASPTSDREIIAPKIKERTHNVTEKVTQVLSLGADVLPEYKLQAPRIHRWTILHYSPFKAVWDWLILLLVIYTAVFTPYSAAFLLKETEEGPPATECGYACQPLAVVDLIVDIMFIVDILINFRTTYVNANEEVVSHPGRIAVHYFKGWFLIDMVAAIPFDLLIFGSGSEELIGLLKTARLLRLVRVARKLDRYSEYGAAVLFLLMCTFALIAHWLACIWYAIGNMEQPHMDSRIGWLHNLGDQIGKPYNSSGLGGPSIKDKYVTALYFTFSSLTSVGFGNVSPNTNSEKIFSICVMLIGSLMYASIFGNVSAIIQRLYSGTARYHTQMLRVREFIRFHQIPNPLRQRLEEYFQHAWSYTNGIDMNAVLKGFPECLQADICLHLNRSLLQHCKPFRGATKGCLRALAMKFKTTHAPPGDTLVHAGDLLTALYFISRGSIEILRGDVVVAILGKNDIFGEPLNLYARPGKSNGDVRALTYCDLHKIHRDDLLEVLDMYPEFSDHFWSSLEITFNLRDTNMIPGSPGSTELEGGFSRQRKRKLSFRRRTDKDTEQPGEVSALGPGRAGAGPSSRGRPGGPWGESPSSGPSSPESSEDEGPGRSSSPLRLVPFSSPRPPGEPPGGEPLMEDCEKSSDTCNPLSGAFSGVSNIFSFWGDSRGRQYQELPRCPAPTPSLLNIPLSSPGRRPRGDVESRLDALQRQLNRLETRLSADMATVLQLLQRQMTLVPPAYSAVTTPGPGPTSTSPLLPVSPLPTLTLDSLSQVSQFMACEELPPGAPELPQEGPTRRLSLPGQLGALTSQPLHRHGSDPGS
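U2OS cells were transduced with wild-type KCNH2 virus (2.03 x 10^8 / mL) for 4 h at room temperature, then cultured overnight at 37 C. Thallium flux was read with FluxOr dye. Rate constants were normalized to DMSO controls.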
GRP78 ERSR act – qHTS for Inducers of the Endoplasmic Reticulum Stress Response (ERSR) in Human Glioma: qHTS; Potency, µM, for the others: at the highest dose activation, hits mostly activators; 420,000 compounds, 0.02% hits; U87-MG GRP78 promoter luciferase reporter, 16 h; active means well fitted activation curve with a large enough effect; inconclusive means small, poorly fitted or top-dose-only effect; inactive means no such curve, though single readings can be large or run the other way; further: potency means the concentration at half of the fitted maximal effect; series mostly up to about 76 µM; % of control where 0% means no effect; nearly all actives have a fitted effect of over 35% in size
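Stably transfected U87-MG glioma cells carrying a GRP78-based luciferase sensor; 16 h compound incubation. Luminescence end-point read 10 min after Bright-Glo addition at room temperature.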
KCNH2 3.1 block – qHTS for Inhibitors of KCHN2 3.1: Mutant qHTS; 340,000 compounds, 0.95% hits; activity change, % (tested at about 1.8 µM); U2OS KCNH2 3.1, thallium flux FluxOr; hits give low values; Potassium voltage-gated channel subfamily H member 2, brain isoform KCNH2 3.1 (human);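 active means maximum activity change below -70%; inconclusive means maximum activity change from -70% to -50%; inactive means maximum activity change above -50%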;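 further: thallium influx rate constant from kinetic fluorescence after stimulation buffer; on the % scale 0 is the no-effect control and ±100 the full control effect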
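Steps: virus added to U2OS suspension (4 h, RT, dark); medium with 10% FBS added, cells plated, 37 C overnight; FluxOr/Red40 loading buffer 45 min RT; stimulation buffer, 2 min kinetic read; rate constant normalized.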
gsp antag – qHTS for Antagonists of gsp, the Etiologic Mutation Responsible for Fibrous Dysplasia/McCune-Albright Syndrome: qHTS; gsp-mutant cells, cAMP HTRF, 30 min; Potency, µM (doses to about 76.9 µM), inactives show top-dose activity change, negative = inhibition, usual class: inhibitors; 340,000 compounds, 0.4% hits; AID 624288, 2012; calls by dose curve; cell line not stated here;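 further: intracellular cAMP measured with PDE inhibitor Ro 20-1724 present during compound exposure; potency means the concentration at half of the fitted maximal effect; on the % scale 0 is the no-effect control and ±100 the full control effect; nearly all actives have a fitted effect of over 65% in size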
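Cells, 2000/well, grown 16–24 h in DMEM 10% FBS with 0.5 mg/ml G418, then compounds plus […] (300 uM addition stock), 30 min at 37C. cAMP read by HTRF (cAMP-d2 and anti-cAMP antibody-K in lysis buffer) after 30 min RT.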
The depositor's hits bear a star; i = inactive; ? = inconclusive; / = no result given; [ ] = remark or other dose. The list is not random: actives were taken first. Their share in the collection is about 1.6%.

SMILES	Akt phos inh	gsp agonist	hERG WT inh	GRP78 ERSR act	KCNH2 3.1 block	gsp antag
Cc1c(C(=O)N2CCC(Cc3ccccc3)CC2)sc2ncnc(NCc3ccccn3)c12	/	/	/	-5%	/	/
O=C(NCc1nnnn1-c1ccc(F)c(F)c1)c1ccc2c(c1)OCO2	i	8%[15.4 µM]	-2	-8%	-18	10%
CC(C)N(C)C(=O)c1ccc(OC2CCN(CCc3ccccc3)CC2)cc1	i	3%	14	-2%	-87*	8%
C=CCc1ccc(OCC(O)CN2CCN(c3ccccc3OC)CC2)c(OC)c1 (stereo not given)	i	-9%	-5	0%	-8	7%
COC(=O)c1ccc(CN2CCC3(CCC(CNC(=O)c4ccco4)O3)CC2)cc1 (stereo not given)	/	/	/	0%	/	/
Cc1cccc(NC(=O)c2ccco2)c1C	i	-3%	5	1%	12	-2%
COCCNC(=O)c1cnn2c1NC(c1ccco1)CC2C(F)(F)F (stereo not given)	i	12%	-1	-7%	6	16%
COc1ccc(C(=O)C2CCCN(Cc3cccn3-c3ccccn3)C2)cc1F (stereo not given)	i	22%	-96*	-4%	-93*	15%
O=C(Nc1ccccc1Oc1cccnc1)C1CCCN(C/C=C/c2ccccc2)C1 (stereo not given)	i	15%	-19	-3%	-85*	1%
CCC(C)(C)OC(=O)N[C@@H](Cc1c[nH]c2ccccc12)C(=O)N[C@@H](CCSC)C(=O)N[C@@H](CC(=O)O)C(=O)N[C@@H](Cc1ccccc1)C(N)=O	/	/	/	-4%	/	/
Cc1c(NS(=O)(=O)c2ccccc2F)c(=O)n(-c2ccccc2)n1C	i	8%	-9	-4%	-2	10%
CCCCOC(=O)CSc1nnc(-c2cc(OC)c(OC)c(OC)c2)o1	i	1%	0	13µM*	-6	-9%
O=S(=O)(c1ccccc1)N1CCN(Cc2c(O)ccc3ccccc23)CC1	i	-33%	2	-3%	-16	5%
O=C(/C=C/c1cn(CC(O)CN2CCCCCC2)c2ccccc12)c1cccs1 (stereo not given)	i	3%[15.4 µM]	-1	-1%	-86*	-2%
C[N+]1(CC(=O)c2ccc3ccccc3c2)CCOCC1	/	/	/	-3%	/	/
O=[N+]([O-])c1ccc(CN2CCN(c3ccc([N+](=O)[O-])cc3)CC2)cc1	i	5%[15.4 µM]	-73*	-8%	-4	-9%
COC(=O)c1cc(CNC(=O)c2cccc(C)c2)cc(NC(=O)c2ccncc2)c1	/	/	/	-5%	/	/
CSc1nnnn1CCn1nnnc1SC	i	-8%	-243*	-1%	-9	15%
CCCCCCCN(CCCCCCC)c1ccc(/C=C/c2ccnc3ccccc23)cc1	/	/	/	-3%	/	/
O=C(CSc1nc2ccccc2c(=O)n1Cc1ccco1)N1CCCCCC1	i	?	-8	-1%	-81*	-10%
O=C(COc1ccccc1Cl)NNC(=O)Cn1[nH]c(=O)c2ccccc2c1=O	i	16%	0	-7%	7	12%
O=C(Cn1c(C(F)(F)F)nc2ccccc21)Nc1ccccc1N1CCOCC1	i	-1%	-1	-4%	-6	-2%
CC(C)C(=O)N1CCN(c2ccc(NC(=O)COc3ccccc3[N+](=O)[O-])cc2)CC1	i	9%	19	-8%	-5	28µM*
Cc1ccc2c(CN3CCCCC3)cc(=O)oc2c1	i	?	13	9%	-8	-1%
C=CCOc1ccccc1CN1CCC(CO)(CCOc2ccccc2)CC1	i	-4%	?	-5%	-80*	8%
SMILES	Akt phos inh	gsp agonist	hERG WT inh	GRP78 ERSR act	KCNH2 3.1 block	gsp antag
O=C(O)c1ccc(N2C(=O)c3cccc4cccc(c34)C2=O)cc1	i	19%[15.4 µM]	-1	-3%	-2	5%
Cc1oc(-c2ccccc2NC(=O)c2ccccn2)nc1CNC(=O)c1cccc(C#CC(C)(C)O)c1	/	/	/	5%	/	/
CCc1cc2c(CN3CCN(CCO)CC3)cc(=O)oc2cc1O	-106%*	26%	7	2%	-1	2%
O=C(c1ccc(S(=O)(=O)N2CCCC2)cc1)N1CCCc2ccccc21	i	-16%	5	-3%	-18	-3%
COc1cc(OC)cc(C(=O)NCC2Cc3cccc(-c4nc(C)cnc4C)c3O2)c1 (stereo not given)	/	/	/	-1%	/	/
CN(C)Cc1c(C(=O)N/N=C/c2ccc(-c3ccccc3)cc2)nnn1-c1nonc1N	i	?	-46	-3%	-93*	-7%
Cc1cc(-c2c(C)[nH]n(-c3ccccc3)c2=O)n(-c2ccccc2)n1	i	2%	-11	-2%	7	-3%
COc1ccc(/C=N/NC(=O)c2nc(-c3ccccc3)cc(-c3ccccc3)n2)cc1	i	18%	-24	1%	-88*	-27%
Cc1ccc(N(Cc2ccccc2)C(=O)c2ccc(F)c(S(=O)(=O)N3CCOCC3)c2)cc1	i	-11%	-12	1%	-93*	-24%
Cc1ccc(C(=O)OCC(=O)NC2CCCCC2)o1	i	11%[15.4 µM]	11	1%	-3	12%
CC(C)CC(NC(N)=O)C(=O)NCc1ccc(Cl)cc1 (stereo not given)	i	-42%	-3	-3%	21	11%
COc1ccc(C(=O)NCCc2nnc3n2CCN(CC2CC=CCC2)CC3)cc1 (stereo not given)	/	/	/	-5%	/	/
CCN(CC)S(=O)(=O)c1cccc(C(=O)OCC(=O)Nc2ccc3c(c2)c2ccccc2n3CC)c1	i	-1%	-119*	0%	9	-1%
N[C@@H](C(=O)O)c1ccc(C(=O)O)c(O)c1	/	/	/	-3%	/	/
Cc1nc2ccccc2n1C1CCN(CC(=O)Nc2ccccc2Br)CC1	i	?	?	0%	-91*	?
COc1ccc(C(=O)NCc2nc(-c3cccc(NC(=O)c4ccc(C)s4)c3)oc2C)cc1	/	/	/	-5%	/	/
CCCN(Cc1cc2cc(OC)ccc2[nH]c1=O)C(=O)c1ccco1	i	-10%[15.4 µM]	-12	-2%	-42	3%
Cc1cccc(-c2nc(Cn3c(SCc4cccc(C(F)(F)F)c4)nc4ccncc43)c(C)o2)c1	/	/	/	-4%	/	/
CCN(C(=S)Nc1ccc(OC(F)F)cc1)C1CCCCC1	i	-5%[15.4 µM]	1	-1%	-16	5%

Screening data as filed in PubChem BioAssay.
